Only some compounds are listed: those with a hit (about 4.1% of all), similar ones and a draw of the others.
hcDAF12 agonist: H. contortus DAF-12 nuclear receptor activators, primary screen, cell-based, luminescence, HEK293, lit1-tk-luc reporter; HEK293 hcDAF-12 lit1-tk-luc reporter; 0% DMSO, 100% Δ7-dafachronic acid; activation, % at 6.8 µM; actives 1.4% (n = 370,000);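 active means activation above the mean of all tested compounds plus 3 SD, cut at about 5.5% in these data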;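 further: 100% = response to 3 µM Δ7-dafachronic acid high control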
hgDAF12 agonist: H. glycines DAF-12 receptor agonists, primary screen, cell-based, luminescence, HEK293, GAL4 fusion, UAS-luciferase; Nuclear hormone receptor DAF-12 (Heterodera glycines), GAL4 fusion; HEK293 GAL4-hgDAF12 UAS-luciferase reporter, agonist luminescence; normalized to butyrate control; activation, % at 6.8 µM; actives 1.8% (n = 370,000); AID 687014, 2013;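 active means activation above a cutoff set at the mean of all screened compounds plus 3 SD, cut at about 10% in these data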;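 further: 0% = DMSO wells and 100% = sodium butyrate wells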
DAX1 inh-1: DAX1 (NR0B1) inhibitors, primary screen, cell-based, HEK293, Gal4-DAX1, luciferase luminescence | Nuclear receptor subfamily 0 group B member 1 (Homo sapiens), P51843 | HEK293 Gal4-DAX1 luciferase reporter | inhibition, % at 6.75 µM | actives 0.99% (n = 340,000);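 active means inhibition above the mean over all tested compounds plus 3 SD, cut at about 4.2% in these data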;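 further: 0% = DAX1-transfected cells with DMSO and 100% = empty-vector control cells with DMSO; inhibition shows as a rise in luminescence from relieved DAX1 repression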
DAX1 inh-2: DAX1 (NR0B1) inhibitors on StAR promoter, primary screen, cell-based, luminescence, SF-1 (NR5A1), full-length DAX-1; HEK293T StAR-luciferase reporter, SF-1/DAX-1 repression relief; inhibition, % at 6.8 µM; actives 1.1% (n = 370,000);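 active means inhibition above the mean over all tested compounds plus 3 SD, cut at about 3.6% in these data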;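 further: 0% = DAX-1 cells with DMSO and 100% = cells lacking DAX-1 with DMSO; higher inhibition means more luminescence from relief of DAX-1 repression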
ssDAF12 agonist: S. stercoralis DAF-12 nuclear receptor activators, primary screen, cell-based, luminescence, HEK293, GRIP1 co-expression, lit1-tk-luc | HEK293 ssDAF-12/GRIP1 lit1-tk-luc reporter; % of 3 µM dafachronic acid response | actives 1% (n = 370,000) | Nuclear hormone receptor DAF-12 (Strongyloides stercoralis) | activation, % at 6.8 µM;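 active means activation above the mean over all tested compounds plus 3 SD, cut at about 0.9% in these data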;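 further: 0% = DMSO-only wells and 100% = 3 µM delta7-dafachronic acid wells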
hgDAF12 conf: H. glycines DAF-12 receptor agonists, confirmation, cell-based, luminescence, HEK293, GAL4-LBD fusion; shares compounds with hgDAF12 agonist; HEK293 GAL4-hgDAF12 luciferase reporter, agonist mode; percent of butyrate response; activation, % at 6.8 µM; actives 80% (n = 3,300); AID 743050, 2013;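 active means mean activation over triplicate wells above the hit cutoff derived from the earlier primary screen, cut at about 11% in these data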;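 further: 0% = DMSO low control and 100% = 2 mM sodium butyrate high control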
LXRb DAF12 ctr: LXR agonists, Gal4 luciferase reporter, confirmation, counter-screen for hgDAF-12 agonist project, cell-based, luminescence, HEK293, H. glycines campaign | shares compounds with hgDAF12 agonist | 24 h | activation, % at 6.8 µM | 3,300 tested, under 10 active | AID 743051, 2013;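 active means mean activation of the triplicate above a set limit carried over from the primary screen, none filed active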
Target sequence (P55055 whole entry, looked up, the tested form may be a part): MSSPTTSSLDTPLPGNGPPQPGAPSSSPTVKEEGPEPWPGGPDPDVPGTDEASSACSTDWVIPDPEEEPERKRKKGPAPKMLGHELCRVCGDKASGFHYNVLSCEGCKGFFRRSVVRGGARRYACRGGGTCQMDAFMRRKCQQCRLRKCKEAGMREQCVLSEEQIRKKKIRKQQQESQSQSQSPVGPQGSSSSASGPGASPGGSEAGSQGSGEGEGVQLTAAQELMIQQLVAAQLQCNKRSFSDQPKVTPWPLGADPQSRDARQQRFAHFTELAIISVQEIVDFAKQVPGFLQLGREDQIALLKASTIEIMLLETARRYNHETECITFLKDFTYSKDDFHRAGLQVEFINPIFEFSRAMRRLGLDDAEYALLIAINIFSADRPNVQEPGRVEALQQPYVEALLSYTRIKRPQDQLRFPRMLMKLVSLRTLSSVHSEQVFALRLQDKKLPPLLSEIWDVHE
* hit, by the source's call; . = no result given.

SMILES	hcDAF12 agonist	hgDAF12 agonist	DAX1 inh-1	DAX1 inh-2	ssDAF12 agonist	hgDAF12 conf	LXRb DAF12 ctr
CC(C)(C)N1Cc2nnn(CC3CCCCC3)c2-c2ccccc2S1(=O)=O	-2.3	-1.8	.	-0.6	-0.4	.	.
Cc1cccc(OCCCC(=O)Nc2nc3ccccc3[nH]2)c1	0.4	13.6*	-0.9	0.3	-1.1	7.4	0.1
CCC1CCc2sc(C(=O)NNC(=S)NCC3CCCO3)cc2C1 (stereo not given)	-0.7	2.8	0.7	-0.2	-0.9	.	.
CCOc1ccc(N(CC(=O)NCc2ccc(F)cc2)S(=O)(=O)c2c(C)noc2C)cc1	-2.1	-2.5	1.0	-1.0	-1.2	.	.
COc1ccc(-c2noc(C3CCCN(C(=O)NC4CCC(C)CC4)C3)n2)cc1 (stereo not given)	0.1	14.2*	.	3.6	-0.9	2.3	0.3
CCN1CCN(C(=O)CSCc2nc(-c3ccc(OC)c(OC)c3)oc2C)CC1	4.9	3.2	1.4	0.0	-1.3	.	.
COC(=O)c1ccccc1CC1Cc2cc3c(cc2C1=O)CCC3 (stereo not given)	1.6	14.3*	3.4	4.3*	1.9*	12.7*	0.8
COc1cccc(CNC(=O)CN2CCCc3ccccc32)c1	1.9	1.2	.	-0.3	-0.3	.	.
Cn1cnnc1SCC(=O)Nc1ccc2nc(SCc3ccccc3F)sc2c1	1.2	13.2*	1.8	0.8	-0.7	12.6*	0.4
CCOc1ccc(C(=O)Nc2ccc(C(F)(F)F)n(C)c2=O)cc1	-1.0	-1.6	1.9	0.0	-1.8	.	.
CCCCc1ccc2nc(NC(=O)c3cccs3)sc2c1	6.1*	27.2*	.	.	2.5*	20.4*	1.0
Cc1ccc(NC(=S)NNC(=O)c2nn(C)c(C)c2Cl)cc1	2.6	15.8*	6.5*	3.2	-0.3	9.7	0.4
Cc1cc(NC(=O)c2cccc(Br)c2)n[nH]1	0.8	4.5	0.6	0.4	-0.9	.	.
Cc1ccc(-c2nc3ccccc3s2)cc1NC(=S)NC(=O)c1ccccc1	5.7*	14.7*	2.5	2.0	1.6*	16.1*	0.5
Cc1cccc(NC(=O)C2CCCN(c3nnc(-n4cccc4)s3)C2)c1C (stereo not given)	-1.1	2.0	.	-0.4	-1.3	.	.
O=[N+]([O-])c1ccc(CN2CCOCCOCCN(Cc3ccc([N+](=O)[O-])cc3Cl)CCOCC2)c(Cl)c1	0.6	-0.2	.	.	-1.4	.	.
C#CCN(Cc1ccco1)C(=O)c1nnc2c3cc(OC)ccc3n(S(=O)(=O)c3ccc(OC)cc3)c2n1	0.4	3.4	.	0.6	-0.3	.	.
CC1(c2nnnn2Cc2ccccc2)CCCCC(=O)N1Cc1cccs1 (stereo not given)	0.6	4.2	.	-0.3	-1.1	.	.
Cc1cccc(N(C(=O)Nc2ccccc2)C2=NCC(C)S2)c1 (stereo not given)	2.4	14.7*	3.6	0.8	-0.8	3.8	0.1
CC(=Nc1ccc(Br)cc1)c1sc2ccccc2c1O	6.0*	13.3*	3.7	1.9	0.0	20.5*	1.1
COc1cc(/C=C/C(=O)NC(=O)c2ccccc2O)ccc1OC(C)=O	4.8	14.8*	3.4	2.0	-0.3	6.4	0.3
CCCCOCCCNC(=O)C[C@H]1C[C@@]2(C(=O)OCC)CCCC3=C2N(CCC3)C1=O	-1.0	-1.0	.	0.2	0.0	.	.
COc1cccc2c1nc(C)c1cc(C)oc12	-0.3	6.0	0.7	0.3	-0.3	.	.
COc1ccc(OCc2cc(C(=O)NC3Cc4ccccc4C3)no2)c(Cl)c1	1.8	14.5*	-1.2	-1.1	-0.1	2.3	0.0
Cc1cc(NC(=O)c2ccc(NS(=O)(=O)c3ccccc3)cc2)no1	-1.2	5.4	.	1.5	-1.2	.	.
SMILES	hcDAF12 agonist	hgDAF12 agonist	DAX1 inh-1	DAX1 inh-2	ssDAF12 agonist	hgDAF12 conf	LXRb DAF12 ctr
Cc1cccc(/C=C\c2nc3ccccc3c(=O)[nH]2)c1	5.3	15.0*	0.6	3.6*	0.5	21.4*	0.9
CC(=O)N1CCc2cc(N=NC3=C(O)CCCC3=O)ccc21	3.5	15.5*	4.0	1.6	-0.6	16.0*	0.5
O=C(OCC(=O)N1CCCC1)c1ccccc1O	3.5	3.4	3.6	0.9	0.3	.	.
COCC1CCN(C(=O)CCc2nnc(CCCCc3ccccc3)o2)CC1	-1.6	-2.3	-0.9	-0.3	-1.7	.	.
COc1ccc(N2CCN(CCNS(=O)(=O)c3ccc(F)cc3)CC2)cc1	0.4	-0.5	.	-0.9	-1.6	.	.
CCOc1ccc2nc(NC(=O)CN3CCN(CC)CC3)sc2c1	0.1	4.4	-0.1	0.1	-0.9	.	.
COCCCNC(=O)C[C@H]1C(=O)N(Cc2ccc(OC)cc2)C2=CCCCC[C@@]21C(=O)OC	-0.9	0.5	.	-0.2	-1.2	.	.
N#Cc1ccccc1OCC(=O)Nc1ccc2c(c1)OCCCO2	-0.7	7.5	-0.3	0.6	-0.8	.	.
COc1ccc2c(c1)CC/C2=N\OC(=O)c1cccc(C)c1	1.9	13.7*	2.5	2.0	-0.1	17.0*	0.7
O=C(Nc1cccnc1)Nc1ccc2c(c1)OCO2	5.4	7.8	0.9	1.0	-0.2	.	.
COc1ccccc1N1CCN(Cc2c[nH]c3ccccc23)CC1	1.8	1.3	.	-0.9	0.4	.	.
CC(C)(C)c1ccc(C(=O)NNC(=O)C2CCCCC2)cc1	-0.9	0.7	3.3	0.6	-1.2	.	.
C/C(=N\NC(=O)c1ccccc1)c1cccc(Br)c1	2.9	14.4*	1.7	1.0	0.3	7.0	0.3
CC1(NC(=O)NCCCCCCNC(=O)NC2(C)CCS(=O)(=O)C2)CCS(=O)(=O)C1 (stereo not given)	-1.8	-1.7	1.7	0.0	-1.2	.	.
COc1ccccc1C(=O)COC(=O)c1ccc(N(C)C)cc1	4.9	15.8*	4.5*	3.2	0.0	12.8*	0.6

Screens (PubChem BioAssay)
